Screening data as filed in PubChem.
In the library only some 2.4% were active in any assay of this set; here they are far more common.
A3G deaminase = APOBEC3G DNA deaminase inhibitors, primary screen, biochemical, fluorescence, single-stranded DNA substrate, uHTS. AID 493012, 2011. DNA dC->dU-editing enzyme APOBEC-3G (Homo sapiens), Q9HC16. recombinant A3G, ssDNA deamination FAM/TAMRA fluorescence. 330,000 tested, 0.28% active. inhibition, % at 20 µM;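 active = inhibition of at least 40% at 20 µM, with no more than 30% in the related APOBEC3A deaminase screen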;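 note: plate controls were DMSO wells with A3G for no effect and wells lacking A3G enzyme for full effect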
Target sequence (Q9HC16 whole entry, looked up): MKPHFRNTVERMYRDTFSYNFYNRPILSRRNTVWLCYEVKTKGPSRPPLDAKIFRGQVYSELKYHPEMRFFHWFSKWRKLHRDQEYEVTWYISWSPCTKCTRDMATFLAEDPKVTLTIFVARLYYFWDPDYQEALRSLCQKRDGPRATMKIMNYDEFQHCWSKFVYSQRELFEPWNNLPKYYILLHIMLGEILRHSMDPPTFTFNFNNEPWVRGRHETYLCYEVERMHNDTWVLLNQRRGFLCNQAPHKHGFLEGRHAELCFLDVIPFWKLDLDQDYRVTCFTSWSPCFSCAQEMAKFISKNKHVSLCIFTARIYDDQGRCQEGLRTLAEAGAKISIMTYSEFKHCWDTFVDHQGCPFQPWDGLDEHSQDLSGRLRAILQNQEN
PfM18AAP inh-1 = PfM18AAP inhibitors, malaria aminopeptidase, primary screen, biochemical, QFRET, recombinant enzyme; M18 aspartyl aminopeptidase (Plasmodium falciparum 3D7); H-Glu-NHMec fluorogenic cleavage; inhibition, % at 7.35 µM; 290,000 tested, 1.2% active; AID 1822, 2009;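 active = inhibition above the campaign mean inhibition over all tested compounds plus 3 SD, cut at about 28% in these data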;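 note: 0% = plate median of test compound wells and 100% = 2 mM ZnCl2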
PfGluPho inh = PfG6PD enzyme inhibitors, primary screen, biochemical, fluorescence intensity, uHTS. inhibition, % at 20 µM. PfGluPho enzyme, NADPH resazurin-diaphorase fluorescence. AID 504690, 2011. 350,000 tested, 0.78% active;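 active = inhibition reaching at least a set limit at 20 µM in the primary screen, cut at about 59% in these data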;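 note: 0% = DMSO wells with substrate and 100% = DMSO wells lacking glucose-6-phosphate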
Yeast superoxide = reduction of superoxide in aged yeast, primary screen, HTS; S. cerevisiae aged cells, superoxide DHE fluorescence; stronger effect = lower value; superoxide response (% of plate mean), % at 10 µM; 330,000 tested, 0.18% active;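 active = superoxide response under a set limit, about three screen SD below normal, cut at about 65% in these data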;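 note: yeast aged for seven days with compound at 30 °C before DHE staining; 100% = average MFI of all compound-treated wells on the plate with controls excluded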
A3A deaminase = APOBEC3A ssDNA deaminase inhibitors, primary screen, selectivity assay for APOBEC3G inhibitor project, biochemical, FAM/TAMRA oligo cleavage fluorescence; recombinant A3A, FAM/TAMRA ssDNA deamination fluorescence; inhibition, % at 20 µM; DNA dC->dU-editing enzyme APOBEC-3A (Homo sapiens), P31941; AID 493011, 2011; 330,000 tested, 0.41% active;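 active = at least 40% inhibition at 20 µM here, with at most 30% in a related deaminase screen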;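 note: plate controls were A3A with DMSO for no effect and wells lacking A3A enzyme for full effect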
Target sequence (P31941 whole entry, looked up): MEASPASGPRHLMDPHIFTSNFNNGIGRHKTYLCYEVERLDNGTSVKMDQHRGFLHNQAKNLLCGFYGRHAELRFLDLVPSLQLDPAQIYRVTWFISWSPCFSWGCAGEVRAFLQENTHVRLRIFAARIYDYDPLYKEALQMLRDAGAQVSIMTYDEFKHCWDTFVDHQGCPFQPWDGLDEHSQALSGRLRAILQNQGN
PfM18AAP inh-2 = PfM18AAP inhibitors, malaria aminopeptidase, confirmation, biochemical, QFRET, recombinant enzyme, triplicate; shares compounds with PfM18AAP inh-1; H-Glu-NHMec fluorogenic cleavage; AID 2170, 2009; 2,400 tested, 28% active; inhibition, % at 7.35 µM;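 active = mean inhibition over replicate wells above the hit cutoff set for the earlier primary screen, cut at about 29% in these data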;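 note: 0% = median of test compound wells and 100% = 2 mM ZnCl2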
CTSL1 confirm = cathepsin L1 inhibitors, retest, confirmation, counter-screen for PFM18AAP inhibitor project, biochemical, QFRET, triplicate | 2,400 tested, under 10 active | inhibition, % at 5.96 µM | AID 2178, 2009 | purified cathepsin L1, Z-Leu-Arg-MCA fluorescence | shares compounds with PfM18AAP inh-1;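 active = average inhibition across replicates above the hit cutoff set in the earlier primary screen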;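 note: 0% = median of test compound wells and 100% = Z-Phe-Ala-diazomethylketone 1 µM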
An asterisk follows results filed as active; nt = no result given.

SMILES	A3G deaminase	PfM18AAP inh-1	PfGluPho inh	Yeast superoxide	A3A deaminase	PfM18AAP inh-2	CTSL1 confirm
O=C(CN1C(=O)c2ccccc2S1(=O)=O)c1ccc(O)c(O)c1	-2	47*	-34	110	-4	35*	5
O=C(COc1ccc(Br)cc1Cl)Nn1cnnc1	-6	43*	-4	99	-3	42*	-2
Cc1cccnc1NC(=S)NCc1ccco1	-5	32*	15	89	35	-20	-5
COc1ccc(NC(=O)CN2c3cccc4cccc(c34)S2(=O)=O)cc1OC	nt	nt	4	nt	nt	nt	nt
CC(=O)Nc1ccc(NC(=O)C(C)OC(=O)c2cccc(S(=O)(=O)N3CCCCC3)c2)cc1 (stereo unspecified)	1	-6	-1	97	2	nt	nt
Cc1ccc(C=NNc2nc3c([nH]2)c(=O)n(C)c(=O)n3C)cc1	nt	nt	11	nt	nt	nt	nt
NNc1nc(-c2ccccc2)c2cc(Br)ccc2n1	-5	35*	23	98	-2	-6	5
O=C1c2ccccc2S(=O)(=O)N1CCS(=O)(=O)c1ccc(F)cc1	8	-7	-23	102	0	nt	nt
COCc1cc(C)nc(SCC(=O)c2ccc(O)c(O)c2)c1C#N	-2	62*	-4	94	1	39*	-2
CN1C(=O)CS(=O)c2ccc(C(=O)NC3CC3)cc21 (stereo unspecified)	-1	44*	31	95	0	-13	2
Cc1ccc(C(=O)N/N=C\c2ccc([N+](=O)[O-])o2)cn1	3	34*	17	113	9	-45	6
COC(=O)/C=C/c1ccc(OC(=O)OC)c(OC(=O)OC)c1	nt	75*	-16	91	nt	34*	-1
c1ccc(-c2nnc(-c3ccccn3)nn2)nc1	-6	nt	24	95	4	nt	nt
Cc1ccc(-c2nn(CCC(N)=O)c(=O)c3ccccc23)cc1	2	1	16	118	2	nt	nt
O=C(CCN1CCCCC1)NNC(=S)NC(=O)c1ccc(Br)cc1	7	9	-6	97	-2	nt	nt
Cc1ccc2nc(/C(C#N)=C/c3ccc(O)c(O)c3)[nH]c2c1	-18	60*	21	95	-12	36*	4
O=c1cc(-c2ccc([N+](=O)[O-])cc2)nc2cc(-c3ccc(Cl)cc3)[nH]n12	nt	15	nt	120	nt	nt	nt
O=C1CCc2cc(S(=O)(=O)NC3CCCCC3)cc3c2N1CC3	-2	nt	-14	108	4	nt	nt
COc1ccc(NC(=O)/C(=C/c2cccnc2)NC(=O)c2cccs2)cc1	nt	-7	-7	103	nt	nt	nt
O=C(NNc1ccc(C2CCCCC2)cc1)C(O)(c1ccccc1)c1cccs1 (stereo unspecified)	3	2	20	89	1	nt	nt
CC(=S)/C=C1\Sc2ccccc2N1C	6	37*	47	90	3	5	5
CCOC(=O)c1cnc(SSc2ncc(C(=O)OCC)c(N)n2)nc1N	27	64*	55	102	-9	44*	2
NS(=O)(=O)c1ccc(CNC(=O)c2cc(S(=O)(=O)N3CCOCC3)c(Cl)cc2Cl)cc1	9	nt	-17	nt	3	nt	nt
CC(=O)Nc1ccc(C(=O)NNC(=O)c2cccs2)cc1	-5	13	1	84	0	nt	nt
FC(F)(F)c1ccc(-c2nc(=S)[nH][nH]2)cc1	-7	10	23	90	-2	nt	nt
SMILES	A3G deaminase	PfM18AAP inh-1	PfGluPho inh	Yeast superoxide	A3A deaminase	PfM18AAP inh-2	CTSL1 confirm
CCOC(=O)c1c(-c2ccc(OC)cc2)csc1/N=C/C1=C(O)CCCC1=O	-7	37*	24	101	0	-30	4
CCOC(=O)CSc1nc(C)cc(Oc2ccc(=O)n(C)n2)n1	-13	2	-8	99	-7	nt	nt
Cc1cc(NC(=O)NC2(C(F)(F)F)Oc3ccc(Cl)cc3O2)no1 (stereo unspecified)	-7	88*	-1	102	-2	83*	-2
CCOC(=O)NC1(NC(C)C)Oc2ccccc2O1	-2	80*	26	109	-1	-2	-5
CNC(=S)NNC(=O)c1ccc2c(c1)OCO2	-7	35*	-1	125	-5	22	-1
CCOc1ccc(N=c2scc(-c3ccccc3)n2CCO)cc1	-3	19	3	103	-5	nt	nt
Cc1cc(C)nc(SCC(=O)c2ccc(O)c(O)c2)n1	4	50*	-31	103	6	28	7
Oc1cccc(Nc2c3ccccc3nc3ccccc23)c1	0	37*	1	68	0	-48	4
O=C(O[C@@H]1OC2COC(=O)c3cc(O)c(O)c(O)c3-c3c(cc(O)c(O)c3O)C(=O)O[C@@H]([C@H]1O)[C@@H]2O)c1cc(O)c(O)c(O)c1	nt	62*	111*	104	nt	45*	-2
Cc1c(Cl)cccc1NC(=O)Nc1cc(C(C)(C)C)on1	8	3	18	96	1	nt	nt
CCOc1ccc(NC(=O)CC2C(=O)N(c3ccccc3)C(=O)N2Cc2ccco2)cc1 (stereo unspecified)	-8	6	1	93	-5	nt	nt
CSc1cccc(N/C(=N/S(=O)(=O)c2ccccc2)NN)c1	nt	38*	15	106	nt	0	1
COc1ccc(C(CNC(=O)c2ccc(Br)o2)N2CCN(C)CC2)cc1 (stereo unspecified)	-2	nt	15	100	4	nt	nt
Cc1cc(C)c2c(n1)sc1c(-c3ccccc3)c(C#N)c(N)nc12	-9	6	20	116	-4	nt	nt
O=C(C=C(C(=O)c1ccccc1)c1ccccc1)c1ccccc1	nt	nt	13	nt	nt	nt	nt
COC(=O)c1ccccc1NC(=O)C/C(C)=N/NC(=O)CC#N	3	38*	0	98	7	-47	6
S=c1[nH]nc(COc2ccccc2)n1/N=C/c1ccccc1Br	-5	35*	16	109	-3	9	6
COc1cccc(Nc2ccc(C(=O)O)cc2N)c1	-5	5	-15	109	-4	nt	nt
COc1ccc2c(c1)c(C(=O)N/N=C/c1ccc(O)c(O)c1)c(C)n2C	-4	51*	-2	87	-4	40*	2
COc1ccc(-[n+]2c(C)cc(/C=C3\Sc4ccccc4N3C)cc2C)cc1	16	45*	nt	99	23	-25	1
CCC1CN(S(=O)(=O)c2cc(-c3cc(C)no3)ccc2OC)c2cc(C)ccc2O1 (stereo unspecified)	2	3	10	90	-2	nt	nt
COc1ccc(NC(=O)c2c(NC(=O)CCC(=O)O)sc3c2CCCCC3)cc1	5	44*	6	104	1	-46	-5
